Results as given in PubChem BioAssay (NCI).
Compounds without any hit were thinned out: in the full panel of roughly 79,000, 15% have a hit. A number with no mark means an inactive call. The source made the active and inactive calls. No stated cut-off is given here; in the data, active means growth inhibition above about 70%; inactive means the rest.

Key:
[1] = NCI Yeast Anticancer Drug Screen. Data for the rad50 strain (AID 155);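 further: 0% = growth of vehicle-only cultures of the same strain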; settings: S. cerevisiae rad50 strain growth inhibition, active compounds read high
Summary of the method: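 Compounds were tested on a yeast strain with an engineered DNA damage repair alteration; the reported value is growth inhibition normalised to vehicle treatment.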

[2] = NCI Yeast Anticancer Drug Screen. Data for the mec2-1 strain (AID 157); settings: S. cerevisiae mec2-1 strain, active compounds read high
Summary of the method: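 Compounds were applied to mec2-1 yeast cells. Their growth was then compared with that of vehicle-treated cultures to give growth inhibition.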

[3] = NCI Yeast Anticancer Drug Screen. Data for the sgs1 mgt1 strain (AID 161);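 further: 0% = growth of cultures given vehicle only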; settings: S. cerevisiae sgs1 mgt1 strain, active compounds read high
Summary of the method: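 This yeast growth screen uses a strain with defined DNA-repair lesions; compound-treated growth is compared with vehicle-treated growth.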

[4] = NCI Yeast Anticancer Drug Screen. Data for the cln2 rad14 strain (AID 165);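 further: 0% = growth equal to vehicle treated cultures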; settings: S. cerevisiae cln2 rad14 strain, active compounds read high
Summary of the method: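 Strain: cln2 rad14 yeast, altered in cell cycle control and DNA damage repair. Read-out: growth inhibition vs vehicle.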

[5] = NCI Yeast Anticancer Drug Screen. Data for the bub3 strain (AID 167); settings: S. cerevisiae bub3 mutant strain, active compounds read high
Summary of the method: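 Growth of a checkpoint-deficient yeast mutant is measured after compound exposure. Values represent inhibition relative to vehicle.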

[6] = NCI Yeast Anticancer Drug Screen. Data for the mlh1 rad18 strain (AID 175); settings: S. cerevisiae mlh1 rad18 strain growth inhibition, active compounds read high
Summary of the method: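 A repair-deficient yeast strain is exposed to test compound, and growth is scored relative to vehicle-treated controls.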

[7] = at 5.0 µM (retest, dose inferred, filed as 0.5)
[8] = at 50.0 µM (retest, dose inferred, filed as 5.0)

Structure (SMILES) | growth inhibition [1, 7] | growth inhibition [1, 8] | growth inhibition ([1]; at 50.0 µM) | growth inhibition [2, 7] | growth inhibition [2, 8] | growth inhibition ([2]; at 50.0 µM) | growth inhibition [3, 7] | growth inhibition [3, 8] | growth inhibition ([3]; at 50.0 µM) | growth inhibition [4, 7] | growth inhibition [4, 8] | growth inhibition ([4]; at 50.0 µM) | growth inhibition [5, 7] [%] | growth inhibition [5, 8] | growth inhibition ([5]; at 50.0 µM) | growth inhibition [6, 7] | growth inhibition [6, 8] | growth inhibition ([6]; at 50.0 µM)
O=C(/C=C\c1cccc2ccccc12)c1ccccn1 | 7% | 97% (active) | 98.2% (active) | 4% | 97% (active) | 93.5% (active) | 12% | 99% (active) | 98.8% (active) | 0% | 97% (active) | 87.2% (active) | 20 | 99% (active) | 97% (active) | 9% | 99% (active) | 99% (active)
O=[N+]([O-])c1ccc(C2=Nn3cnnc3SC2)o1 | 2% | 36% | 81.7% (active) | 5% | 35% | 20.9% | 27% | 73% (active) | 80.8% (active) | 1% | 29% | 78.5% (active) | 4 | 75% (active) | 59.3% | 18% | 84% (active) | 86.7% (active)
c1ccc2nc(C[n+]3cccc4ccccc43)ccc2c1 | 86% (active) | 99% (active) | 97.5% (active) | 73% (active) | 99% (active) | 97.8% (active) | 70% (active) | 97% (active) | 58.4% | 72% (active) | 99% (active) | 80% (active) | 64 | 98% (active) | 97.9% (active) | 73% (active) | 98% (active) | 97.1% (active)
CCN(C(=O)c1ccccc1C)C(c1ccccc1)P(=O)(c1ccccc1)c1ccccc1 (configuration not stated) | 61% | 99% (active) | 78.6% (active) | 67% | 98% (active) | 86.3% (active) | 28% | 98% (active) | 87.7% (active) | 54% | 98% (active) | 53.8% | 61 | 96% (active) | 87.2% (active) | 61% | 99% (active) | 84.7% (active)
CCOC(=O)Cn1c(=O)c2nc(SC)sc2n(-c2ccc(C)cc2)c1=S | -3% | -1% | -4.9% | -1% | -10% | -6.25% | 0% | 6% | 27.1% | 14% | 17% | 34% | 1 | 9% | -10.4% | 2% | 12% | -19%
Cc1cc([N+](=O)[O-])cc(C)[n+]1[O-] | 13% | 67% | 82.5% (active) | 0% | 12% | 50.1% | 17% | 80% (active) | 91.2% (active) | 3% | 53% | 44.8% | 0 | -14% | 6.55% | 20% | 60% | 84.2% (active)
CCCCCSc1nc2ncnc(N)c2[nH]1 | 1% | 4% | 6.25% | 1% | 9% | -2.95% | -10% | -2% | 1.65% | 4% | 6% | 28.9% | 7 | 16% | -5.5% | 0% | 8% | -14.5%
CCCC12C=C(OC)C(=O)C=C1OC(c1ccc3c(c1)OCO3)C2C (configuration not stated) | 0% | 55% | 43.9% | -2% | 81% (active) | 70.8% (active) | 0% | 86% (active) | 80.8% (active) | -6% | 53% | 64.8% | 19 | 89% (active) | 79.3% (active) | -4% | 70% (active) | 55.1%
CCOP(=O)(OCC)/C(C#N)=C/c1ccc(C(F)(F)F)cc1 | 20% | 90% (active) | 89.5% (active) | -16% | 94% (active) | 91.7% (active) | 4% | 93% (active) | 90.9% (active) | 12% | 95% (active) | 89.4% (active) | 28 | 97% (active) | 89.4% (active) | 3% | 90% (active) | 86.8% (active)
O=[N+]([O-])C1CCCC(C2=CSC3CCCCC3N2)C1 (configuration not stated) | 5% | -7% | 48.2% | -21% | 10% | 80.8% (active) | -26% | -2% | 63.4% | -4% | 16% | 11.1% | 1 | 29% | 86% (active) | -24% | 36% | 37.9%
CCCCCCCCCCCCCCCCCCOC(=O)C(N)Cc1ccccc1 (configuration not stated) | -1% | -9% | -7.3% | -2% | -5% | 10.1% | 0% | -6% | 11.1% | -6% | -4% | -7.75% | -2 | -3% | -5.85% | -3% | -8% | 5.5%
Cc1ccc(S(=O)(=O)NNC(C[N+](=O)[O-])c2ccccc2)cc1 (configuration not stated) | 69% | 99% (active) | 96.9% (active) | 5% | 100% (active) | 44.4% | 23% | 99% (active) | 96.2% (active) | 8% | 74% (active) | 70.7% (active) | 17 | 99% (active) | 92.7% (active) | 36% | 99% (active) | 96% (active)
Cc1ccc(SCc2nc3ccccc3c(C)[n+]2[O-])cc1 | 2% | 86% (active) | 32.6% | 4% | 86% (active) | 45.6% | -7% | 87% (active) | 55% | 0% | 53% | 38% | -4 | 76% (active) | 55.9% | -7% | 91% (active) | 56.7%
CCCCCCCCCCCC(=O)OCC1CO1 (configuration not stated) | -6% | -26% | -11.7% | -13% | -8% | -4.65% | 6% | 1% | 24.6% | 29% | -55% | 34% | 9 | -44% | -6.5% | -16% | 3% | -11.4%
CC(C)n1nnc2c3ccccc3c3ccccc3c21 | 3% | 11% | -7.5% | 5% | -1% | 4.1% | -2% | 6% | 11.8% | 15% | 19% | -1.25% | 14 | 12% | 5.9% | -10% | 15% | 0%
Cc1ccc(S(=O)(=O)OCC2OC(c3ccccc3)OC3C(CO)OC(c4ccccc4)OC23)cc1 (configuration not stated) | -1% | -6% | 16.7% | 0% | -5% | 50.5% | -3% | -6% | 11.3% | 4% | -10% | 16.2% | 0 | -5% | -0.65% | 0% | -6% | 60.5%
COC1(OC)C2(Cl)C(Cl)=C(Cl)C1(Cl)C1C2C2CC1(C(=O)O)c1ccccc12 (configuration not stated) | 29% | 29% | 92% (active) | 23% | 23% | 93.4% (active) | 17% | 17% | 93% (active) | 26% | 26% | 91.5% (active) | 26 | 26% | 90.8% (active) | 41% | 41% | 90.5% (active)
Cc1ccc(C2(c3ccc(F)cc3)OC(=O)c3ccccc32)c(O)c1 (configuration not stated) | 11% | 99% (active) | 86.2% (active) | 13% | 99% (active) | 88.7% (active) | -14% | 99% (active) | 97% (active) | 3% | 99% (active) | 93.8% (active) | 11 | 99% (active) | 98.8% (active) | 27% | 99% (active) | 96.3% (active)
N#CCCN(CCC#N)Cc1cc(-c2ccccc2)ccc1O | 5% | 55% | 87.5% (active) | 1% | 19% | 55% | -2% | 59% | 59.5% | -8% | -8% | -14.9% | 1 | 44% | 85.2% (active) | -9% | 28% | 82.2% (active)
